Common to all, as to type: functional
The subject of assay [1] is Plasmodium falciparum. Kind of assay: GSK_TCMDC: Inhibition of Plasmodium falciparum 3D7 in whole red blood cells, using parasite LDH activity as an index of growth. Test compounds present at 2uM.
The test system of assay [2] is Plasmodium falciparum. In words: GSK_TCMDC: Inhibition of Plasmodium falciparum Dd2 in whole red blood cells, using parasite LDH activity as an index of growth. Test compounds present at 2uM.
Another assay deals with HepG2. Kind of assay: GSK_TCMDC: Percent inhibition of human HepG2 cell line. Test compounds present at 10uM.

Usually Inhibition stands for the relative decrease from the control value, in per cent. A higher Inhibition goes with a response far below the control. With `Cl.O=C1COc2cc(Cl)c(CNC3CCN(CCc4ccnc5c(F)cc(F)cc45)CC3)nc2N1`, the values for the Inhibition in the assay on Plasmodium falciparum [1], with Plasmodium falciparum [2] and in the assay on HepG2 were 98%, 49% and 96%, respectively.
For `CCCCNCc1ccc(-c2nc(CN(CCCN3CCN(C)CC3)C(=O)Nc3cccc(Cl)c3)cs2)cc1.O=C(O)C(F)(F)F`, in that order: 99%, 73% and 35%.
The like results for `Cc1cc(N)nc2ccc(-c3cccc(CN)c3)cc12` were, in that order, 100%, 59% and 2%.
For `Cc1cccc2nc(-c3ccc(-c4cccc(NC(=O)C(C)CN(C)C)c4)cc3)[nH]c12` (centres undefined), in that order: 99%, 61% and 20%.
With `CCCNC(=O)C1CCN(C(c2ccc(Cl)cc2)c2ccc(Cl)cc2)CC1`, the Inhibition in the assay with Plasmodium falciparum [1] is on record as 98%; in the assay on Plasmodium falciparum [2] it was 96%; in the assay with HepG2 it was 7%.
For `Cc1cnc2ccc(NS(=O)(=O)c3ccc4c(Cl)cccc4c3)cc2c1N1CCNCC1.Cl`, in that order: 100%, 3% and 24%.
The like results for `O=C(Nc1ccc(CCN2CCC(c3nc(COCC(F)(F)F)c(-c4ccccc4)o3)CC2)cc1)c1ccc(F)cc1` were, in that order, 86%, 3% and 9%.
The like results for `Cc1cc(NC(=O)c2cccs2)ccc1OC1CCN(Cc2ccc(F)cc2)CC1.O=C(O)C(F)(F)F` were, in that order, 94%, 92% and 7%.
For the compound `CCc1ccc(NC(=O)c2ccc(CN3CCCN(Cc4ccc(C)s4)CC3)cc2)cc1.O=C(O)C(F)(F)F`, the Inhibition was found to be 87% in the assay with Plasmodium falciparum [1], 0% with Plasmodium falciparum [2] and 48% with HepG2.
For `NC1CCN(CCNCc2cccc(-c3ccc(-c4nc5cc(F)ccc5[nH]4)cc3)c2)C1.O=C(O)C(F)(F)F` (centres undefined), in that order: 99%, 4% and 8%.
The like results for `COc1ccc2nccc([C@@H](O)CN3CCC(NC(=O)/C=C/c4ccc(Cl)c(C(F)(F)F)c4)CC3)c2c1` were, in that order, 100%, 89% and 11%.
The like results for `COCc1nc(-c2ccccc2)nc(N2CCN(C(=O)NC(C)C)CC2)c1Cc1ccccc1F` were, in that order, 96%, 94% and 35%.
`CN(C)CCNCc1ccc(-c2ccc3c(Nc4ccc(Cl)cc4F)ccnc3c2)o1`: the Inhibition with Plasmodium falciparum [1] was 99%; with Plasmodium falciparum [2], 100%; with HepG2, 14%.
For `Cc1noc(-c2ccc(O)cc2O)c1-c1ccc2c(c1)OCCCO2`, in that order: 100%, 99% and 8%.
The like results for `Cl.N=C(N)Nc1ccc(OCCCCCOc2ccc(NC(=N)N)c(Cl)c2)cc1Cl` were, in that order, 92%, 92% and 18%.
For `COc1ccc(Nc2nccc(N3CCC(NC(=O)Nc4cccc(C(C)=O)c4)C3)n2)cc1` (centres undefined), in that order: 98%, 79% and 29%.
As to `Cl.NC1=NC(c2ccccc2)N(OCc2ccccc2)C(N)=N1` (centres undefined), the Inhibition with Plasmodium falciparum [1] is on record as 96%; in the assay on Plasmodium falciparum [2], 21%; in the assay with HepG2 it was 5%.
The like results for `CC[C@H](C)CNC(=O)c1ccc(-c2cccc(CN3CCC(N4CCCC4)CC3)c2)nc1.O=C(O)C(F)(F)F` were, in that order, 91%, 7% and 0%.
Consider `NC(=O)c1cc2nc(Nc3ccc(F)cc3)nc(Nc3ccc(S(N)(=O)=O)cc3)c2[nH]1.O=CO`, for which the Inhibition with Plasmodium falciparum [1] is 100%; with Plasmodium falciparum [2] it was 99%; with HepG2, 2%.
As for `Br.CC1(C)NC(N)=NC(=N)N1OCCCNC(=O)c1ccc(C(=O)NCCCON2C(=N)N=C(N)NC2(C)C)cc1`, the Inhibition with Plasmodium falciparum [1] is recorded as 91%; in the assay on Plasmodium falciparum [2], 96%; in the assay on HepG2 it was 0%.
Regarding `CCc1c[nH]c2c(N(c3ccccc3)S(C)(=O)=O)cc(C(=O)N[C@@H](Cc3ccccc3)[C@H](O)CNCc3cccc(C(F)(F)F)c3)cc12.O=CO`, the Inhibition with Plasmodium falciparum [1] was determined as 93%; in the assay on Plasmodium falciparum [2], 98%; in the assay on HepG2, 20%.
For `Cc1cccc2nc(-c3cccc(-c4cccc(NC(=O)c5cncn5C)c4)c3)[nH]c12`, in that order: 100%, 91% and 0%.
As for `OC(c1ccccc1)C1CN(CCc2ccccc2)CCC1(O)c1ccccc1` (centres undefined), the Inhibition with Plasmodium falciparum [1] turned out to be 97%; in the assay with Plasmodium falciparum [2] it was 92%; in the assay on HepG2 it was 0%.
For `Cc1cc(C)c(NC(=O)NC2CCN(CCCCCNC(=O)/C=C/c3ccc(Cl)c(Cl)c3)C2)c(C)c1` (centres undefined), in that order: 99%, 48% and 23%.
The like results for `CC(C)(C)c1ccc(NC(=O)c2ccc(CN3CCCN(CC4CCCCC4)CC3)cc2)cc1.O=C(O)C(F)(F)F` were, in that order, 99%, 64% and 54%.
For `COc1ccc(NC(=O)C2CCN(CCCCCNC(=O)/C=C/c3ccc(Cl)c(Cl)c3)CC2)cc1`, in that order: 98%, 0% and 26%.
As for `O=C(Cc1ccccc1)NC1CCN(c2ccnc3cc(Cl)ccc23)C1.O=C(O)C(F)(F)F` (centres undefined), the Inhibition stood at 100% with Plasmodium falciparum [1], 78% with Plasmodium falciparum [2] and 6% in the assay on HepG2.
The like results for `CNCCNCc1ccc(-c2cccc(-c3nc4cc(C(F)(F)F)ccc4[nH]3)c2)cc1.O=C(O)C(F)(F)F` were, in that order, 98%, 77% and 27%.

The values are drawn from ChEMBL document CHEMBL1157539, “Thousands of chemical starting points for antimalarial lead identification” (Nature, 2010).
